Data as given in PubChem BioAssay (NCI).
This is part of a sample that, as a whole, favours compounds with a hit. Of some 79,000 tested, about 15% had one in any assay. Values without a mark were called inactive. The source made the active and inactive calls. Cut-off read from the data, not from the text of the source: active = growth inhibition above about 70%; inactive = the rest.

Columns and labels:
[1] = NCI Yeast Anticancer Drug Screen. Data for the rad50 strain (AID 155);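 note: 0% = growth of vehicle-only cultures of the same strain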; conditions: S. cerevisiae rad50 strain growth inhibition, active compounds read high
In short: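 Genetically altered yeast (DNA repair pathway); compound treatment; growth inhibition vs vehicle ctrl.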

[2] = NCI Yeast Anticancer Drug Screen. Data for the mec2-1 strain (AID 157); conditions: S. cerevisiae mec2-1 strain, active compounds read high
In short: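 Compounds were applied to mec2-1 yeast cells. Their growth was then compared with that of vehicle-treated cultures to give growth inhibition.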

[3] = NCI Yeast Anticancer Drug Screen. Data for the sgs1 mgt1 strain (AID 161);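 note: 0% = growth of cultures given vehicle only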; conditions: S. cerevisiae sgs1 mgt1 strain, active compounds read high
In short: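 Percent growth inhibition was derived by comparing compound-exposed mutant yeast with vehicle-exposed cultures. The strain carries alterations in DNA damage repair.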

[4] = NCI Yeast Anticancer Drug Screen. Data for the cln2 rad14 strain (AID 165);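 note: 0% = growth equal to vehicle treated cultures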; conditions: S. cerevisiae cln2 rad14 strain, active compounds read high
In short: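 Strain: cln2 rad14 yeast, altered in cell cycle control and DNA damage repair. Read-out: growth inhibition vs vehicle.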

[5] = NCI Yeast Anticancer Drug Screen. Data for the bub3 strain (AID 167); conditions: S. cerevisiae bub3 mutant strain, active compounds read high
In short: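 Yeast carrying a defined mutation is treated with each compound, and growth is compared with that of vehicle-exposed cells to give inhibition.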

[6] = NCI Yeast Anticancer Drug Screen. Data for the mlh1 rad18 strain (AID 175); conditions: S. cerevisiae mlh1 rad18 strain growth inhibition, active compounds read high
In short: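 A repair-deficient yeast strain is exposed to test compound, and growth is scored relative to vehicle-treated controls.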

[7] = at 5.0 µM (retest, dose inferred, filed as 0.5)
[8] = at 50.0 µM (retest, dose inferred, filed as 5.0)

Row | Compound | growth inhibition [1, 7] | growth inhibition [1, 8] | growth inhibition ([1]; at 50.0 µM) | growth inhibition [2, 7] | growth inhibition [2, 8] | growth inhibition ([2]; at 50.0 µM) | growth inhibition [3, 7] | growth inhibition [3, 8] | growth inhibition ([3]; at 50.0 µM) | growth inhibition [4, 7] | growth inhibition [4, 8] | growth inhibition ([4]; at 50.0 µM) | growth inhibition [5, 7] | growth inhibition [5, 8] | growth inhibition ([5]; at 50.0 µM) | growth inhibition [6, 7] | growth inhibition [6, 8] | growth inhibition ([6]; at 50.0 µM)
1 | CCN(CC)c1ccc(N=Nc2ccc(Br)cn2)c(O)c1 | -1% | 51% | 96.8% (active) | -4% | 84% (active) | 95.5% (active) | -3% | 79% (active) | 97.1% (active) | -2% | 46% | 94.7% (active) | 1% | 71% (active) | 97.2% (active) | -1% | 77% (active) | 97.2% (active)
2 | O=Cc1[nH]c(=S)[nH]c(=O)c1Cc1cccc2ccccc12 | -8% | 96% (active) | 97.9% (active) | -3% | 98% (active) | 97.8% (active) | 11% | 99% (active) | 98.8% (active) | 0% | 98% (active) | 91.8% (active) | -19% | 98% (active) | 98% (active) | -3% | 98% (active) | 98.9% (active)
3 | O=C(NC(=Nc1ccccc1)SCCSC(=Nc1ccccc1)NC(=O)c1ccccc1)c1ccccc1 | 0% | 0% | 85.6% (active) | 18% | 18% | 79.9% (active) | 10% | 10% | 86.2% (active) | 5% | 5% | 84.5% (active) | -3% | -3% | 88% (active) | 1% | 1% | 78% (active)
4 | CCOC1=C(c2ccccc2)Sc2ccc(C)cc2C1c1ccc(C)cc1 (configuration not stated) | 15% | 35% | 60.2% | 0% | 76% (active) | 78.2% (active) | 10% | 81% (active) | 95.3% (active) | -4% | 51% | 13.1% | -3% | 61% | 90% (active) | -2% | 81% (active) | 82.9% (active)
5 | Nc1ccc2nc3ccccc3nc2c1 | -11% | 95% (active) | 97% (active) | -11% | 60% | 81% (active) | -22% | 77% (active) | 64.8% | -10% | 44% | 74% (active) | -4% | 78% (active) | 75.8% (active) | 4% | 90% (active) | 88.4% (active)
6 | S=C(N/N=C/c1ccccn1)N1CC2CCC(CC2)C1 | 99% (active) | 100% (active) | 90.2% (active) | 99% (active) | 100% (active) | 93.5% (active) | 98% (active) | 99% (active) | 92% (active) | 97% (active) | 100% (active) | 93.2% (active) | 99% (active) | 99% (active) | 92.7% (active) | 99% (active) | 99% (active) | 89.7% (active)
7 | CC(C)(C)c1cc(C(O)(C(F)(F)F)C(F)(F)F)c(Cl)c(C(O)(C(F)(F)F)C(F)(F)F)c1 | 10% | 99% (active) | 99.5% (active) | 13% | 98% (active) | 99.7% (active) | 11% | 99% (active) | 99.7% (active) | 24% | 99% (active) | 99% (active) | 14% | 99% (active) | 99.8% (active) | 8% | 99% (active) | 99.5% (active)
8 | CC1C(=O)C(Br)CC2C1(C)CCC1C2(C)CCC2(C)C3CC(C)(C)CCC3(C)CCC12C (configuration not stated) | 6% | -1% | 25.7% | 5% | 3% | 6.25% | 8% | -13% | 4.2% | 7% | 6% | 64.5% | 6% | 5% | 85% (active) | -2% | 0% | 0.3%
9 | C/C(=C\c1ccccc1Cl)c1ccccn1 | 2% | 67% | 86.2% (active) | 2% | 49% | 89.6% (active) | 6% | 71% (active) | 80.7% (active) | -7% | 7% | -44.5% | 33% | 98% (active) | 96.8% (active) | 10% | 27% | 83% (active)
10 | c1ccc2c(O[Si](Oc3cccc4ccccc34)(Oc3cccc4ccccc34)Oc3cccc4ccccc34)cccc2c1 | 7% | 87% (active) | 96% (active) | 0% | 87% (active) | 97.7% (active) | 3% | 89% (active) | 97.8% (active) | -5% | 71% (active) | 89.6% (active) | 3% | 93% (active) | 96.8% (active) | 2% | 86% (active) | 95.8% (active)
11 | CC1OC(OP(=O)(OCc2ccccc2)OCc2ccccc2)C(OC(=O)c2ccccc2)C(OC(=O)c2ccccc2)C1I (configuration not stated) | 50% | 93% (active) | 86.1% (active) | 33% | 95% (active) | 90.6% (active) | 37% | 96% (active) | 90.1% (active) | 29% | 95% (active) | 88.5% (active) | 30% | 77% (active) | 88.9% (active) | 55% | 93% (active) | 85% (active)
12 | Cc1ccccc1Nc1nc(-c2ccccc2)nc(N)c1N=O | 9% | 98% (active) | 59.2% | 9% | 98% (active) | 43% | 32% | 98% (active) | 72.8% (active) | 13% | 97% (active) | 28.6% | 4% | 97% (active) | 45% | 9% | 97% (active) | 59%
13 | COc1cc2c[n+](C)c3c4ccccc4ccc3c2cc1OC (tested in a mixture with another compound) | 27% | 87% (active) | 38% | 24% | 54% | 8.85% | 24% | 90% (active) | 7.1% | 21% | 69% | 9.7% | 27% | 81% (active) | 17.9% | 35% | 77% (active) | -18.6%
14 | COc1ccc(SSc2ccc(OC)n[n+]2[O-])[n+]([O-])n1 | 98% (active) | 99% (active) | 99.3% (active) | 98% (active) | 100% (active) | 99.7% (active) | 93% (active) | 99% (active) | 98.8% (active) | 57% | 97% (active) | 98.3% (active) | 59% | 99% (active) | 99.5% (active) | 72% (active) | 99% (active) | 99.5% (active)
15 | CCN1C(/C=C/c2ccc(O)c3ncccc23)CCC2CC(C)CCC21 (configuration not stated) | 20% | 94% (active) | 95.3% (active) | 12% | 97% (active) | 95.5% (active) | 62% | 96% (active) | 95.5% (active) | 10% | 90% (active) | 88.9% (active) | 30% | 94% (active) | 94% (active) | 41% | 94% (active) | 94.3% (active)
16 | CCCCNc1ncc(OCC)c(NCCCC)n1 | 1% | -1% | 73.5% (active) | 4% | -44% | 88.9% (active) | 0% | 4% | 92.5% (active) | -2% | 4% | 42.6% | 39% | 23% | 94.9% (active) | 0% | 1% | 77.7% (active)
17 | CCN(CC)CCNC(=O)c1ccc2c(c1O)C(=O)c1ccccc1C2=O | 6% | 54% | 57.3% | 27% | 24% | 36% | 1% | 40% | 60.5% | -10% | 23% | 3.55% | -3% | 43% | 33% | 9% | 44% | 70% (active)
18 | CCC[CH2][Sn]([CH2]CCC)([O]C(=O)c1cc(OC)c(OC)c(OC)c1)[O]C(=O)c1cc(OC)c(OC)c(OC)c1 | 96% (active) | 96% (active) | 71.9% (active) | 96% (active) | 96% (active) | 84.7% (active) | 94% (active) | 94% (active) | 74.8% (active) | 95% (active) | 95% (active) | 80% (active) | 97% (active) | 97% (active) | 74.8% (active) | 96% (active) | 96% (active) | 78.5% (active)
19 | COc1cccc2c1C(=O)c1c(O)c3c(c(O)c1C2=O)CC(O)(C(C)=O)CC3OC1CC(NCC2(O)OCC(O)C(O)C2O)C(O)C(C)O1 (configuration not stated) | 54% | 98% (active) | 85.2% (active) | 33% | 98% (active) | 86.5% (active) | 38% | 98% (active) | 79.8% (active) | 38% | 94% (active) | 73.3% (active) | 27% | 98% (active) | 83.2% (active) | 62% | 97% (active) | 87.9% (active)
